# From PubChem
# A selection: hits, their analogues and other compounds. The true share with any hit is near 7.4%.
# NPC1 prom act: qHTS Assay for NPC1 Promoter Activators; Huh7 NPC1 promoter luciferase reporter, 24 h; Potency, µM (series often up to 9.22 µM), for the others: top-dose activation, hits mostly activators; 320,000 compounds, 2.4% hits; note: % of control where 0% means no effect; nearly all actives have a fitted effect of over 60% in size
#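 In 1536-well qHTS, Huh7 cells harboring an NPC1 promoter–luciferase construct received compound for 24 h; activation was quantified by luminescence following luciferase reagent addition.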
# ELG1 genotox: qHTS screen for small molecules that induce genotoxicity in human embryonic kidney (HEK293T) cells expressing luciferase-tagged ELG1 | HEK293T ELG1-luciferase reporter, luminescence, 16 h | Potency, µM (highest dose often 46 µM), inactives show at the top dose activity change, positive = activation, hits mostly activators | 330,000 compounds, 1.3% hits; note: % of control where 0% means no effect; nearly all actives have a fitted effect of over 60% in size
#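 Quantitative HTS format in 1536-well plates. HEK293T ELG1-luciferase reporter cells receive test compound and are incubated 16 hr at 37 °C, 5% CO2; ONE-Glo added, 30 min room temperature, then luminescence read.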
# SMN2 splice enh: qHTS Assay for Enhancers of SMN2 Splice Variant Expression; HEK293 SMN2-luciferase splicing reporter, luminescence, 30-36 h; Potency, µM (doses to about 46.1 µM), for inactives: at the top dose activity change, positive = activation, usual class: activators; 210,000 compounds, 2.8% hits; note: % of control where 0% means no effect; nearly all actives have a fitted effect of over 55% in size
#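 HEK293 cells carry an SMN2 minigene-luciferase reporter in which exon 7 inclusion puts luciferase in frame. Cells were seeded at 2000 cells/well, attached for 10-12 hours, then exposed to compounds for 30-36 hours at 37C before ONE-Glo luminescence.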
# FLuc modulator: qHTS profiling assay for firefly luciferase inhibitor/activator using purifed enzyme and Km concentrations of substrates (counterscreen for miR-21 project) | 360,000 compounds, 6.9% hits | Luciferin 4-monooxygenase (Photinus pyralis), P08659 | Potency, µM (series often up to 57.5 µM), inactives show top-dose activity change, negative = inhibition, actives largely listed as inhibitors | purified FLuc, Km substrates, luminescence inhibition;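 note: plate controls were vehicle for no effect and reference inhibitor for full effect; nearly all actives have a fitted effect of over 55% in size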
# Target sequence (P08659 whole entry, looked up): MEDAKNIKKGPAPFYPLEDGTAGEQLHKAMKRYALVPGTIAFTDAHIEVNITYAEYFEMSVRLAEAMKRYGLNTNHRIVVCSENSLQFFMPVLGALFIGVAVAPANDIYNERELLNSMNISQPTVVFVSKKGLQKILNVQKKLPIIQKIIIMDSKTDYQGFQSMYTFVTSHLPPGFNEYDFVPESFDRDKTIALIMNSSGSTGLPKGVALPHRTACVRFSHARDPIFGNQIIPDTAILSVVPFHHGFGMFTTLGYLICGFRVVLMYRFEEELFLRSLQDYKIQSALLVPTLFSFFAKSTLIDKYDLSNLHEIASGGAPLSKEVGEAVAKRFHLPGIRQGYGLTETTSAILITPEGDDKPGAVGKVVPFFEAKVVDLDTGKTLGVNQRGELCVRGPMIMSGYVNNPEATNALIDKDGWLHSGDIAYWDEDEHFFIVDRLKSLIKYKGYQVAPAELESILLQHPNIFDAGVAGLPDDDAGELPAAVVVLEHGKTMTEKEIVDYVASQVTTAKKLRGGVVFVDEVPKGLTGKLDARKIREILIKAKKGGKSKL
#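 Biochemical qHTS of compounds, final roughly 60 µM downward over six points, against 10 nM purified firefly luciferase using Km concentrations of substrates (10 uM D-luciferin, 10 uM ATP) in Tris acetate pH 7.5 buffer; luminescence output.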
# Rab9 promoter act: qHTS Assay for Rab9 Promoter Activators. Huh7 Rab9 promoter-luciferase reporter, luminescence, 24 h. 320,000 compounds, 2.8% hits. Potency, µM (series often up to 9.22 µM), without a hit: at the top dose activation, negative = inhibition, most hits filed as activators. AID 485297, 2010; note: % of control where 0% means no effect; nearly all actives have a fitted effect of over 60% in size
#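 Cells were plated at 1500 per well in reduced-serum medium with 10% FBS and left 2 h. Compound in DMSO was then added for 24 h at 37 °C. Reporter signal was read by luminescence after 10 min with luciferase detection reagent.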
# Starred values were filed as active, the others as inactive; ? = inconclusive; nt = no result given; [ ] = remark or other dose. Calls come from the whole dose curve; as a rule, active = well fitted curve in the direction sought with a large enough effect; inconclusive = small, poorly fitted or top-dose-only effect, or another doubt; inactive = no such curve, though single readings can be large; an effect the other way counts as inactive or inconclusive. Potency is the fitted concentration of half-maximal effect.
SMILES,NPC1 prom act,ELG1 genotox,SMN2 splice enh,FLuc modulator,Rab9 promoter act
CCOc1cccc(C(=O)Nc2nccs2)c1,?,?,?,15µM*,?
c1ccc2c3n(nc2c1)CCCO3,0%,4%,nt,3%,-1%
CCOC(=O)CN(C(=O)CNC(=O)c1cccs1)C(C(=O)NC1CCCC1)c1ccncc1 (stereo unspecified),1%,-2%,-8%,0%,1%
N/C(=N\O)c1ccc(N2CCN(c3ncccc3C(F)(F)F)CC2)nc1,2.2µM*,?,nt,12µM*,2.5µM*
Cc1ccc(NC(=O)/C=C/c2ccc3c(c2)OCO3)cc1S(=O)(=O)N1CCOCC1,-3%,-11%,-51%,11µM*,-17%
CC(Sc1n[nH]c(=O)n1Cc1ccccc1)C(=O)NCC1CCCO1 (stereo unspecified),5%,1%,nt,1%,-3%
CCC(=O)N1CCc2cc(Br)cc(S(=O)(=O)N3CCC(C(=O)Nc4cccc(C)c4)CC3)c21,nt,nt,4%,-10%,nt
COc1ccc(OC)c(C(=O)CN2C(=O)N(c3ccc(C)cc3)S(=O)(=O)c3ccccc32)c1,nt,nt,nt,-2%,nt
COC(=O)c1ccc(NC(=O)CSc2ccccn2)cc1,2%,?,-14%,?,13%
COCCCN=C1NN=C(c2cc(C)n(Cc3ccccc3Cl)c2C)CS1,-4%,?,?,12µM*,23%
Cc1cc(NC(=O)C(C)SCC(=O)N(C)CC(=O)Nc2ccc(F)cc2)no1 (stereo unspecified),0%,0%,nt,-1%,0%
N#Cc1cccc(C(=O)Nc2cc(S(=O)(=O)N3CCOCC3)ccc2N2CCCC2)c1,nt,1%,nt,nt,nt
CCOC(=O)C1(Cc2cccc(F)c2)CCN(Cc2cnn(CC)c2C)CC1,-3%,3%,nt,5%,0%
Cc1ccccc1C(=O)Nc1ccc(S(=O)(=O)N2CCC(c3nc4ccccc4s3)CC2)cc1,nt,nt,nt,0%,nt
CCCC(=O)c1ccc(N2CCC(C)CC2)c(F)c1,2%,?,?,9.5µM*,25%
CCOC(=O)C1(CCOc2ccccc2)CCN(Cc2cccc(OC)c2OC)CC1,-5%,-1%,nt,-10%,-7%
CC1CCCN(c2ncnc3c2cnn3-c2ccc(Cl)cc2)C1 (stereo unspecified),-38%,1%,nt,0.095µM*,-29%
Cn1c(N)c(C(=O)COC(=O)CCOc2ccc(C(C)(C)C)cc2)c(=O)n(C)c1=O,-3%,4%,9%,21µM*,8%
CS(=O)(=O)N1CCC2(CCN(Cc3nccs3)CC2)CC1,nt,nt,-7%,nt,nt
COc1cc(-c2noc(-c3ccc(N4CCOCC4)c([N+](=O)[O-])c3)n2)cc(OC)c1OC,nt,nt,nt,19µM*,nt
CCOC(=O)c1sc(=NC(=O)c2ccc(OC(C)C)cc2)n(C)c1C,-18%,5%,-5%,-3%,1%
COc1ccc(OC)c(Nc2nc3ccccc3nc2-n2nc(C)cc2C)c1,nt,nt,-7%,-5%,nt
Cc1cccc(NC(=O)CS(=O)(=O)c2nc(-c3ccccc3)cn2-c2cccc(Cl)c2)c1C,nt,nt,28%,4%,nt
COc1ccc2nc(NC(=O)c3ccc(-c4cccc([N+](=O)[O-])c4)o3)sc2c1,1%,4%,-14%,-5%,7%
CC(C)C(=O)Nc1ccc2nn(-c3ccc(F)cc3)nc2c1,0.11µM*,?,nt,0.85µM*,0.089µM*
COc1ccc(C(=O)NCC(=O)OCC(=O)c2ccc3c(c2)OCCO3)cc1,3%,3%,-8%,-18%,0%
O=[N+]([O-])c1ccc(O)c(/C=N\N=C2c3ccccc3-c3ccccc32)c1,-2%,-8%,-73%,-6%,-19%
Cc1ccccc1C(=O)NC(=S)Nc1sc2c(c1C#N)CCCC2,-2%,0%,-4%,19µM*,-1%
O=C(CC(=O)c1cccc([N+](=O)[O-])c1)Nc1ccccc1Cl,16%,3%,-12%,24µM*,12%
O=c1[nH][nH]c(=O)c2c(NS(=O)(=O)c3ccccc3)cccc12,26%,?,25%,19µM*,29%
